Test results reported in ChEMBL document CHEMBL2218924, “A broad activity screen in support of a chemogenomic map for kinase signalling research and drug discovery” (Biochem J, 2013).

Tests used:
[1] = molecular target: Death-associated protein kinase 1 (Homo sapiens) (UniProt P53355); settings: at 10 µM
[2] = molecular target: Death-associated protein kinase 2 (Homo sapiens) (UniProt Q9UIK4); settings: at 1 µM
[3] = molecular target: T1, Serine/threonine-protein kinase DCLK2 (Homo sapiens) (UniProt Q8N568); settings: at 10 µM
T1 sequence (whole entry): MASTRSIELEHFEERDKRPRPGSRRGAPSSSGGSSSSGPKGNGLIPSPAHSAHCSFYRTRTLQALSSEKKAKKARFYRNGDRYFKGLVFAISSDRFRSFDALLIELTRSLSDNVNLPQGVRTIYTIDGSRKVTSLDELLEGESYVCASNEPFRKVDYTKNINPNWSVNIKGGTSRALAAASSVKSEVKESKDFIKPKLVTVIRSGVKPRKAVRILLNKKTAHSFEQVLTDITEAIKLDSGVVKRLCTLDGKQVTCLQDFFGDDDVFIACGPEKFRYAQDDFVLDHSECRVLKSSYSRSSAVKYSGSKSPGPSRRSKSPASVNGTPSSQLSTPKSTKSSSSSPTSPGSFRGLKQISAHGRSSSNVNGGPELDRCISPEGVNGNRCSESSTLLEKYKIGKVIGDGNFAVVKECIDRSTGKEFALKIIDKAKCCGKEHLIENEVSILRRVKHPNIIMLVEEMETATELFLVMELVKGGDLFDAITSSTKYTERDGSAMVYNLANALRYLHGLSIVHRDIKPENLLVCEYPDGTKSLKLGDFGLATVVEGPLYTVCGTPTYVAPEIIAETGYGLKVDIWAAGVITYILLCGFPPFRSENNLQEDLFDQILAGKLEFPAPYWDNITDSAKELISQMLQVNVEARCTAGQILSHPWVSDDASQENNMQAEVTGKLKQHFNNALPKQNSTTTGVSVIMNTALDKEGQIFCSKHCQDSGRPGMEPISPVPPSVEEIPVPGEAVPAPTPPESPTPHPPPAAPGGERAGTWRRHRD

[4] = molecular target: T2, Myotonin-protein kinase (Homo sapiens) (UniProt Q09013); settings: at 1 µM
T2 sequence (whole entry): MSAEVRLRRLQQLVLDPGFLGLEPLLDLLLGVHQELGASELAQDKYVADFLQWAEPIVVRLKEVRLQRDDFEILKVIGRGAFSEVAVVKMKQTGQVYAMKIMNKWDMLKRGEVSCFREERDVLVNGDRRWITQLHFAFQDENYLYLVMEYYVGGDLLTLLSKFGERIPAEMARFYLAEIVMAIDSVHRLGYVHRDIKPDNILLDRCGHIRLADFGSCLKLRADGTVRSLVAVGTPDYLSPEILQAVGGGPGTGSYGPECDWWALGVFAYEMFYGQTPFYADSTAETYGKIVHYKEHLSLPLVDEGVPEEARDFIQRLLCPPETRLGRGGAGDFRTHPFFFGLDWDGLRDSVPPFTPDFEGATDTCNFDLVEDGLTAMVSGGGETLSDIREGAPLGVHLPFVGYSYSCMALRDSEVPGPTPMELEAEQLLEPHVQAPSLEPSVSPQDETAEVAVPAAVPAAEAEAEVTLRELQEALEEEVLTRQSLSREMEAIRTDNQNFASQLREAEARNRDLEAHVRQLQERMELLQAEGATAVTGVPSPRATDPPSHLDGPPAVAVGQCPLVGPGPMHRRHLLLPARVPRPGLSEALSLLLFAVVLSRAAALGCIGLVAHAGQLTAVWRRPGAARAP

[5] = molecular target: T2, Myotonin-protein kinase (Homo sapiens); settings: at 10 µM
[6] = molecular target: T3, Serine/threonine-protein kinase 17A (Homo sapiens) (UniProt Q9UEE5); settings: at 1 µM
T3 sequence (whole entry): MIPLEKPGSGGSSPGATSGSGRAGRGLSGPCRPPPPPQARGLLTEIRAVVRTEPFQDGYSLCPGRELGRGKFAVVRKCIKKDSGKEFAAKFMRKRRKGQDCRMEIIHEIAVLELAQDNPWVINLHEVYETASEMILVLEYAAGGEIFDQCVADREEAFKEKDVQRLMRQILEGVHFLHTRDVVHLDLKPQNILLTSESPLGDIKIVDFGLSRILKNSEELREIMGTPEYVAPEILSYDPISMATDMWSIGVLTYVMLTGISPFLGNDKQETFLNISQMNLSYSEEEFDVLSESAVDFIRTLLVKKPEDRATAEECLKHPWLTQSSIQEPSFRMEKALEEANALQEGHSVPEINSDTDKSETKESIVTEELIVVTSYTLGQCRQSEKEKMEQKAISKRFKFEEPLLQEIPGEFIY

[7] = molecular target: T3, Serine/threonine-protein kinase 17A (Homo sapiens); settings: at 10 µM
[8] = molecular target: T1, Serine/threonine-protein kinase DCLK2 (Homo sapiens); settings: at 1 µM
[9] = molecular target: T4, Dual specificity tyrosine-phosphorylation-regulated kinase 2 (Homo sapiens) (UniProt Q92630); settings: at 1 µM
T4 sequence (whole entry): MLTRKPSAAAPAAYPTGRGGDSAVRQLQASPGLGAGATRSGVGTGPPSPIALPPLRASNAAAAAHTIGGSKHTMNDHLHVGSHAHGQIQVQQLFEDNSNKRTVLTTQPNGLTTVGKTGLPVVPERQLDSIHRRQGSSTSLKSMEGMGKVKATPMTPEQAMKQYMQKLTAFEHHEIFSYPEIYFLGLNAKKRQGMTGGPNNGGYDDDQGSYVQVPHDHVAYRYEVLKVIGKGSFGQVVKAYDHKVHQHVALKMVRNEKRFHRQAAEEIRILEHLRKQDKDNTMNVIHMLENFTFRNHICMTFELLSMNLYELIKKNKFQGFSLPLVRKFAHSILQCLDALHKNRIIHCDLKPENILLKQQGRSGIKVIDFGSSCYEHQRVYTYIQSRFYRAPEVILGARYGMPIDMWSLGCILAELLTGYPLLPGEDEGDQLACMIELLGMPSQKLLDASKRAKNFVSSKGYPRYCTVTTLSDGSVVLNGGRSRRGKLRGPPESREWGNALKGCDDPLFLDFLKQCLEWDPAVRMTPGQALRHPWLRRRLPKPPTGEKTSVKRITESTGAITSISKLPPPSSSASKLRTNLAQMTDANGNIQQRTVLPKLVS

[10] = molecular target: T4, Dual specificity tyrosine-phosphorylation-regulated kinase 2 (Homo sapiens); settings: at 10 µM
[11] = molecular target: T5, Ephrin type-A receptor 1 (Homo sapiens) (UniProt P21709); settings: at 1 µM
T5 sequence (whole entry): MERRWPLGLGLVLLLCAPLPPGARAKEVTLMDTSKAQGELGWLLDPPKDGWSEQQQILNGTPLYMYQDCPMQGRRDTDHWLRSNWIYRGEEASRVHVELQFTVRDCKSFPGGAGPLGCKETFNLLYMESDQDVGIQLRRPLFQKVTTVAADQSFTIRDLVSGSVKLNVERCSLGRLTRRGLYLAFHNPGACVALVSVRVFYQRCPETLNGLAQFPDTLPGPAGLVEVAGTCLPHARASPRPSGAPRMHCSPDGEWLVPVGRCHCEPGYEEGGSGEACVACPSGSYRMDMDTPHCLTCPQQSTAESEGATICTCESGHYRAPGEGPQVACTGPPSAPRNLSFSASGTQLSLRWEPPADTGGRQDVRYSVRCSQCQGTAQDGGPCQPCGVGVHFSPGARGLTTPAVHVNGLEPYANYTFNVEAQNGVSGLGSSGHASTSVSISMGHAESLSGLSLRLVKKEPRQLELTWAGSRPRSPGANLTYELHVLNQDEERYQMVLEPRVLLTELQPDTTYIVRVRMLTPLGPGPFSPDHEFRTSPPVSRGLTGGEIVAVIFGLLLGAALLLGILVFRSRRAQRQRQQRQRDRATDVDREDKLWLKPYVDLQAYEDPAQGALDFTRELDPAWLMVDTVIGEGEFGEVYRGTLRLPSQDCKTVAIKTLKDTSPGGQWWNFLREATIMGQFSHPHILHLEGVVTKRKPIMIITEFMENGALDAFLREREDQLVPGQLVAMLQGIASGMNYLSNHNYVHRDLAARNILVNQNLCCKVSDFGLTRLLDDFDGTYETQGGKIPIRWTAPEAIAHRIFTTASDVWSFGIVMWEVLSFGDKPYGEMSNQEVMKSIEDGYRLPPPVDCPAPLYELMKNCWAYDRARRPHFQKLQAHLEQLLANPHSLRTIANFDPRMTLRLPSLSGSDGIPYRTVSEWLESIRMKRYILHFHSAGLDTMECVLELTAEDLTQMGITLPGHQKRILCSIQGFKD

[12] = molecular target: T5, Ephrin type-A receptor 1 (Homo sapiens); settings: at 10 µM
[13] = molecular target: T6, Ephrin type-A receptor 3 (Homo sapiens) (UniProt P29320); settings: at 1 µM
T6 sequence (whole entry): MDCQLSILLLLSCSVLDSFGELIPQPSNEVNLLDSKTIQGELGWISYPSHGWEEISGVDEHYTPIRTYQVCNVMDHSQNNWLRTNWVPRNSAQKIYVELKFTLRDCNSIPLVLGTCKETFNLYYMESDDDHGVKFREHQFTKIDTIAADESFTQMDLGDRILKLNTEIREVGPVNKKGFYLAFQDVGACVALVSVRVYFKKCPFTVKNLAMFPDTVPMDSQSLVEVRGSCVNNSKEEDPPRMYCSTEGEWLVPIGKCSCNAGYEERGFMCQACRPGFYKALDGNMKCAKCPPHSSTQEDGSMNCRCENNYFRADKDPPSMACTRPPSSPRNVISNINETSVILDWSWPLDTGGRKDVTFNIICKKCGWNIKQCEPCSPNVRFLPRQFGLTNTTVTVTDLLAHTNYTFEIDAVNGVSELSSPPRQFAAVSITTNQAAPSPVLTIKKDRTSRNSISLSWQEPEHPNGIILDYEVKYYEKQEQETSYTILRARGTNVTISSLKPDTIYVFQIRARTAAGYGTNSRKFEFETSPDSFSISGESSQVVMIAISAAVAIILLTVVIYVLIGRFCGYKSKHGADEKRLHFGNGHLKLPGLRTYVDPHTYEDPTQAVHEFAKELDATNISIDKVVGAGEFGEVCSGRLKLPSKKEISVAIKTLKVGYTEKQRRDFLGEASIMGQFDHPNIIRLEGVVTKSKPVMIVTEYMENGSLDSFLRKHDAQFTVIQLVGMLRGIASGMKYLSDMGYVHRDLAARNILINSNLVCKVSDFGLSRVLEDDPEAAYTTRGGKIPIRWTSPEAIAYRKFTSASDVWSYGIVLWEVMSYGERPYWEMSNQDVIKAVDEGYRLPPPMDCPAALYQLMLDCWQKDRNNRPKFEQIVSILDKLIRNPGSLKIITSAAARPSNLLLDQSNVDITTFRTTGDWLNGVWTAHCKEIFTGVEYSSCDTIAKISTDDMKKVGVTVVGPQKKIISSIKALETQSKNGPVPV

[14] = molecular target: Death-associated protein kinase 2 (Homo sapiens) (UniProt Q9UIK4); settings: at 10 µM
[15] = molecular target: T7, Discoidin domain-containing receptor 2 (Homo sapiens) (UniProt Q16832); settings: at 1 µM
T7 sequence (whole entry): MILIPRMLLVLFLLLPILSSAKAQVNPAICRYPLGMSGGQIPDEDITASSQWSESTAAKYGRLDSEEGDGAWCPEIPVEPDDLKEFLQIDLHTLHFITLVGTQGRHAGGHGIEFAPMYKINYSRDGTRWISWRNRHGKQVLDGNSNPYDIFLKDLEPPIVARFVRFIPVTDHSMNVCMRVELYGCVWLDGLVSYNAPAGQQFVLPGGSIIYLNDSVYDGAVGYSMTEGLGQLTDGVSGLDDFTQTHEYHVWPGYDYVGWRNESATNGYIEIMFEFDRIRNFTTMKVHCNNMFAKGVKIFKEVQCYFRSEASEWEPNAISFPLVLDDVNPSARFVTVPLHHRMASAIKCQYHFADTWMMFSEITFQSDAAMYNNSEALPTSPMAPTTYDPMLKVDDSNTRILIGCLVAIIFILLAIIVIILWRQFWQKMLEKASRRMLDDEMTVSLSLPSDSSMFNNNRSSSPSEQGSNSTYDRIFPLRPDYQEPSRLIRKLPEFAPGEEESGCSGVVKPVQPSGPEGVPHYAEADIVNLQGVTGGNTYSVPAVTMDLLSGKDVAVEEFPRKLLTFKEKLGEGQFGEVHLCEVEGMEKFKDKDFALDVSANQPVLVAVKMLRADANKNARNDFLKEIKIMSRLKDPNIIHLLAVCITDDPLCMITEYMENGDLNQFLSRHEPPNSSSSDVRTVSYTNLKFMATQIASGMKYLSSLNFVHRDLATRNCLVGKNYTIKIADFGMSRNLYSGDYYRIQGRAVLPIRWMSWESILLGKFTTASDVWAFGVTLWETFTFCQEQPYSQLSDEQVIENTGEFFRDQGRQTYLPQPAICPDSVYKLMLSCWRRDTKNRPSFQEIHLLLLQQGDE

[16] = molecular target: T7, Discoidin domain-containing receptor 2 (Homo sapiens); settings: at 10 µM
[17] = molecular target: Ephrin type-A receptor 2 (Homo sapiens) (UniProt P29317); settings: at 1 µM
Chain of Ephrin type-A receptor 2 (Homo sapiens) (P29317 whole entry): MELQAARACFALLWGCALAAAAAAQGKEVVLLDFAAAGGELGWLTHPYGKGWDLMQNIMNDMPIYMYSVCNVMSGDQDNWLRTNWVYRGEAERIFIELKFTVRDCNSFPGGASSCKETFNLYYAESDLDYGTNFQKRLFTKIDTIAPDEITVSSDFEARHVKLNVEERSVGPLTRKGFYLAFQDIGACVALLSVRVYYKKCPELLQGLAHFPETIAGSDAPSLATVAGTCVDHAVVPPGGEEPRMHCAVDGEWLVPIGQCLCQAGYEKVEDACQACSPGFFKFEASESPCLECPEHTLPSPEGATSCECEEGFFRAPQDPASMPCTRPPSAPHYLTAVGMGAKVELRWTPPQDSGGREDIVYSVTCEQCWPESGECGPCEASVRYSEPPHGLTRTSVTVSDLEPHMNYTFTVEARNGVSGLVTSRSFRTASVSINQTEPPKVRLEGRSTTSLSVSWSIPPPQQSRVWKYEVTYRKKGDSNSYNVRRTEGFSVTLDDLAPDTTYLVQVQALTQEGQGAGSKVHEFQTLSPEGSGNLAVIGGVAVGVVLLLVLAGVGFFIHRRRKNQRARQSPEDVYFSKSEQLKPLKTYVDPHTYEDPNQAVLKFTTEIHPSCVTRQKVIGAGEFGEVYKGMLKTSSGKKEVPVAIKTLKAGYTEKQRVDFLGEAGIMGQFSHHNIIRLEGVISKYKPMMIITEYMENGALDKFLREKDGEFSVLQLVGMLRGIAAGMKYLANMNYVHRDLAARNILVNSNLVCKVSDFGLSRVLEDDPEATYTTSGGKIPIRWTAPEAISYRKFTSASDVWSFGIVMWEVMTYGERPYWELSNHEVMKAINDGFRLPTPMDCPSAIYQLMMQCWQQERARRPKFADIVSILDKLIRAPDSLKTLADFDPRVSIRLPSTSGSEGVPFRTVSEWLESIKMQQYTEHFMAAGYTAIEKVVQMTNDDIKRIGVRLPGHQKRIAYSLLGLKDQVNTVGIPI

Chain of Death-associated protein kinase 1 (Homo sapiens) (P53355 whole entry, looked up): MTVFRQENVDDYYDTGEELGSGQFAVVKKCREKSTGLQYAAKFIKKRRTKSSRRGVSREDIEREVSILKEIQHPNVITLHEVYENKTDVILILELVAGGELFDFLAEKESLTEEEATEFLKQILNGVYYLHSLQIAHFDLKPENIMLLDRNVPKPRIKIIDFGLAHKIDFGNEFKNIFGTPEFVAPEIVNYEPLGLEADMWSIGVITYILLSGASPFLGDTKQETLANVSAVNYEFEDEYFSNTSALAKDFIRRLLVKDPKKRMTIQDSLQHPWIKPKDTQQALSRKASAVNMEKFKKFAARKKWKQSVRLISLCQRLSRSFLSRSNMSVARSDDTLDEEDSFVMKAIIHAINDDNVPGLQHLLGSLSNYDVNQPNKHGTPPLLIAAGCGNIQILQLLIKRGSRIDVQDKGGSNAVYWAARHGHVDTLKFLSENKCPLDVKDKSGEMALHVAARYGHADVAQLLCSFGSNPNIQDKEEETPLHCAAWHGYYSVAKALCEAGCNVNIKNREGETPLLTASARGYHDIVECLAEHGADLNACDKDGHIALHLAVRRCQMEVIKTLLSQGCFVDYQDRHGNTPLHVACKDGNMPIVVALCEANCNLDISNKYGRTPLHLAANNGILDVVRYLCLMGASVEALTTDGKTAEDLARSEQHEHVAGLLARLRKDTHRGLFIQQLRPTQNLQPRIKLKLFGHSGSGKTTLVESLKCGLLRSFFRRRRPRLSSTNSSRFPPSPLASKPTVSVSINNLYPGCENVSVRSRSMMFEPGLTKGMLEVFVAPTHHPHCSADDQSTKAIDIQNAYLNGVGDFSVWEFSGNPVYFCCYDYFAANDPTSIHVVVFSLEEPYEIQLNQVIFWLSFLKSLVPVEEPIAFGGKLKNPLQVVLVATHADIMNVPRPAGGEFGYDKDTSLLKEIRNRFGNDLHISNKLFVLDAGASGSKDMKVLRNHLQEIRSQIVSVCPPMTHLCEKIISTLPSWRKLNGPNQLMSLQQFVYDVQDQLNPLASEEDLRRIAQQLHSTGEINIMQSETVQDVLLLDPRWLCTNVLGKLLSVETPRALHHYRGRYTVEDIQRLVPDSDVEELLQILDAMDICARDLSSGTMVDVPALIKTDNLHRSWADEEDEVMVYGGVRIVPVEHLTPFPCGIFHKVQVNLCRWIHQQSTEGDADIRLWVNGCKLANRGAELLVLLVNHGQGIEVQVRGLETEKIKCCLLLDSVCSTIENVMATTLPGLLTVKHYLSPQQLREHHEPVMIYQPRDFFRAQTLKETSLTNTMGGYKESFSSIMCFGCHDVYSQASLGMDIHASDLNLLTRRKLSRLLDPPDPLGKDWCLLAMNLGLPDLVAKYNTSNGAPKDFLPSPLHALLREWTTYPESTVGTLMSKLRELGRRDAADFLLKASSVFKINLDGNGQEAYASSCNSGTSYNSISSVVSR
Chain of Death-associated protein kinase 2 (Homo sapiens) (Q9UIK4 whole entry, looked up, the tested form may be a part): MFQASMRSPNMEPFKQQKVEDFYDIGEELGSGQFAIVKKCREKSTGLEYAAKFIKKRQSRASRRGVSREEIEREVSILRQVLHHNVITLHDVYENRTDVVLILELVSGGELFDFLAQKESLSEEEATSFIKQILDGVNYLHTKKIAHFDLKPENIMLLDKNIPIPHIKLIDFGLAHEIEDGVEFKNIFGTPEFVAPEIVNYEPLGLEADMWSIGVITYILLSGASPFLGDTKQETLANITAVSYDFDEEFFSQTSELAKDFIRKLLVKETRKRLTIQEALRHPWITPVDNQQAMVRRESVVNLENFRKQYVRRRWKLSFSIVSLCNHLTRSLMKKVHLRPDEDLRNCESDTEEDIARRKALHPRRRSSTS

SMILES | residual activity [1] | residual activity [2] | residual activity [3] | residual activity [4] | residual activity [5] | residual activity [6] | residual activity [7] | residual activity [8] | residual activity [9] | residual activity [10] | residual activity [11] | residual activity [12] | residual activity [13] | residual activity [14] | residual activity [15] | residual activity [16] | residual activity [17]
N#Cc1c(NC(=O)c2cccc3ccccc23)sc2c1CCCC2 | 81% | 93% | 77% | 100% | 91% | 77% | 134% | – | – | – | – | – | – | – | – | – | –
Nc1n[nH]c2nc3ccccc3nc12 | 96% | – | 84% | 98% | 76% | 86% | 50% | 98% | 92% | 41% | 87% | 83% | 98% | – | – | – | –
CSc1nc(-c2ccc(F)cc2)c(-c2ccnc(NC(C)c3ccccc3)c2)[nH]1 (configuration not stated) | 96% | 101% | 100% | – | – | – | 72% | 137% | – | 86% | 101% | 78% | – | 95% | 98% | 93% | 87%
CC(C)N(CCC(=O)c1ccc2ccccc2c1)Cc1ccccc1 | 76% | – | 80% | – | 131% | – | – | 80% | – | – | 75% | 85% | – | – | – | – | –
